The text below walks through data of PubChem BioAssay (NCATS).

Unmarked numbers belong to inactive results. Records with an inconclusive call do not appear. Calls of active or inactive are those of the source. Calls come from the whole dose curve; as a rule, active = well fitted curve in the direction sought with a large enough effect; inconclusive = small, poorly fitted or top-dose-only effect, or another doubt; inactive = no such curve, though single readings can be large; an effect the other way counts as inactive or inconclusive.

Assay [1] relates to Zika virus NS2B-NS3 protease (unlinked complex). As to the kind of experiment: Primary screen GU Rhodamine qHTS for Zika virus inhibitors: Unlinked NS2B-NS3 protease assay (AID 1347159). For activity change, negative = inhibition: % is set by controls: 0 for no effect and ±100 for the full control effect. Note: nearly all actives have a fitted effect of over 60% in size. Note: potency is the fitted concentration of half-maximal effect. Put shortly: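 Percent inhibition derives from the 15-min fluorescence change (ex 480, em 540 nm), normalized to no-enzyme and no-inhibitor wells. Reactions contained 25 nM NS2B-NS3 complex and 1.5 microM substrate in 10 mM Tris-HCl pH 8.0.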
On the technique in general: Quantitative high-throughput screening tests each substance at several concentrations.

In assay [2] the test system is Zika virus NS2B-NS3 protease (linked construct). As to the kind of experiment: Primary screen NINDS Rhodamine qHTS for Zika virus inhibitors (AID 1347160). For activity change, negative = inhibition: % is set by controls: 0 for no effect and ±100 for the full control effect. Note: nearly all actives have a fitted effect of over 55% in size. Put shortly:
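In 10 mM Tris-HCl pH 8.0 containing 0.01% Tween 20, linked NS2B-NS3 protease (25 nM final) is exposed to test compounds for 15 min. Cleavage of 1.5 microM Rhodamine110 substrate is tracked by fluorescence over 15 min.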

Assay [3] concerns the target Calcium and integrin-binding protein 1 (Homo sapiens) (UniProt Q99828). As to the kind of experiment: Primary qHTS for Identification of Calcium Integrin Binding Protein 1 (CIB1) Competitor (AID 1508620).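 Note: GST tagged CIB1 binding a fluorescein labelled alphaIIb integrin peptide tracer; top concentration of the series differs between compounds; % is set by controls: 0 for no effect and ±100 for the full control effect.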 Summed up:
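Fluorescence polarization competition: GST-tagged CIB1 (1 uM final) preincubated with compound 15 min at room temperature, then FITC-labelled alphaIIb peptide (100 nM final) added. After 15 min at room temperature, polarization read at Ex 480/Em 540.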

The target in assay [4] is Glutathione peroxidase 1 (Homo sapiens) (UniProt P07203). As to the kind of experiment: Primary qHTS Assay for Inhibitors of Recombinant Selenoprotein Glutathione Peroxidase 1 (GPX1) (AID 1845191). For activity, negative = inhibition: % is set by controls: 0 for no effect and ±100 for the full control effect. Note: nearly all actives have a fitted effect of over 65% in size. Put shortly: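 GR-coupled assay: compounds preincubated 30 min at room temperature with GPX1, then reaction started with CHP; final 10 nM GPX1, 1 mM GSH, 0.5 mM CHP, 0.5 mM NADPH, 100 nM GR, 0.01% BSA, pH 7.5 Tris buffer. NADPH fluorescence (340/450 nm) read at 0 and 15 min.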

Assay [5] addresses Phospholipid hydroperoxide glutathione peroxidase GPX4 (Homo sapiens) (UniProt P36969). As to the kind of experiment: Primary qHTS Assay for Inhibitors of Recombinant Selenoprotein Glutathione Peroxidase 4 (GPX4) (AID 1845192). Note: % is set by controls: 0 for no effect and ±100 for the full control effect; nearly all actives have a fitted effect of over 65% in size. Put shortly:
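GR-coupled assay: recombinant GPX4 preincubated 30 min with compound at room temperature; final 200 nM GPX4, 1 mM GSH, 0.5 mM cumene hydroperoxide, 0.5 mM NADPH, 100 nM GR, 0.01% BSA, pH 7.5 Tris. NADPH fluorescence (340/450 nm) read at 0 and 15 min.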

For assay [6], the target named is Luciferin 4-monooxygenase (Photinus pyralis) (UniProt P08659). The assay is described as follows: Primary firefly luciferase (FLuc) qHTS assay for identification of artifact compounds. (AID 1845220).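 For activity change, negative = inhibition: plate controls were DMSO vehicle for no effect and no enzyme for full effect.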 Note: nearly all actives have a fitted effect of over 60% in size. The conditions noted are these: outcome: dose series up to 54.1 µM unless noted. Put shortly: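 Titrated compounds were incubated 15 min at RT, protected from light, with luciferin and ATP at 10 uM; reaction started with 10 nM FLuc, luminescence imaged at 5 min, and concentration-response fitted by Hill equation.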

Assay [7] is described as follows: Primary fluorescence-based thiol-reactive (MSTI) qHTS assay for identification of artifact compounds. (AID 1845221).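 Note: thiol-reactive compounds lower the probe fluorescence signal; nearly all actives have a fitted effect of over 65% in size.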 Put shortly:
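Compounds were incubated 1 h at room temperature in the dark with the MSTI probe (4 uM) in PBS pH 7.4, 2% DMSO. Signals were normalized between Acetyl-MSTI and MSTI.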

The test system of assay [8] is Nanoluciferase (engineered Oplophorus gracilirostris luciferase). The assay is described as follows: Primary Nanoluciferase (NLuc) qHTS assay for identification of artifact compounds. (AID 1845222).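 Note: NLuc secreted into diluted conditioned medium of S16 cells; 0% = DMSO and -100% = no enzyme.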 Summed up: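 qHTS format, against NLuc in S16 cell-conditioned medium. Nano-Glo substrate 1:100 was added after 15 min at room temperature. Luminescence was taken after a further 5 min.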

In a further assay the test system is CRL-7250. As to the kind of experiment: Cytotoxic Profiling of Annotated Libraries Using Quantitative High-Throughput Screening (AID 1296008). Note: nearly all actives have a fitted effect of over 60% in size. The conditions noted are these: Five cell lines viability, CellTiter-Glo ATP luminescence, 48-72 h; max response: active compounds read low. Summed up:
(§1)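 Cells exposed to compounds for 48 or 72 hr at 37 degrees Celsius. Viability read as ATP-coupled luminescence with CellTiter-Glo after 10 min at room temperature.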
A general note: ATP-based viability assays read luminescence as a measure of living cells.

In a further assay the test system is NIH3T3. Described as above. The conditions noted are these: Five cell lines viability, CellTiter-Glo ATP luminescence, 48-72 h; max response: active compounds read low. Put shortly: as §1
A further assay has as its system C33A. The assay is described as follows: Primary qHTS to identify gynecologic anti-cancer compounds using libraries of approved drugs and bioactive compounds (AID 1345084). Note: % is set by controls: 0 for no effect and ±100 for the full control effect; nearly all actives have a fitted effect of over 55% in size. The conditions noted are these: Gynecologic cancer cell panel viability, ATPlite luminescence, 48 h; series mostly up to 57.5 µM. Put shortly:
(§2)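 Luminescence from the ATPlite ATP-monitoring reagent indicates viable cell number; lower signal means cytotoxicity. Cells received compound 16 h after seeding and were exposed for 48 h across five concentrations.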

A further assay deals with CAOV3. The description is as above. The conditions noted are these: Gynecologic cancer cell panel viability, ATPlite luminescence, 48 h; series mostly up to 57.5 µM. Put shortly: as §2
A further assay deals with CASKI. The assay is described as above. The conditions noted are these: Gynecologic cancer cell panel viability, ATPlite luminescence, 48 h; series mostly up to 57.5 µM. Summed up: as §2
In a further assay the test system is Es-2. Described as above. The conditions noted are these: Gynecologic cancer cell panel viability, ATPlite luminescence, 48 h; series mostly up to 57.5 µM. Summed up:
as §2

The subject of a further assay is Hek293T. The description is as above. The conditions noted are these: Gynecologic cancer cell panel viability, ATPlite luminescence, 48 h, control line for the selectivity index; series mostly up to 57.5 µM. Summed up: as §2
A further assay has as its system JEG-3. The description is as above. The conditions noted are these: Gynecologic cancer cell panel viability, ATPlite luminescence, 48 h; series mostly up to 57.5 µM. Put shortly:
as §2

Another assay relates to OV90. The assay is described as above. The conditions noted are these: Gynecologic cancer cell panel viability, ATPlite luminescence, 48 h; series mostly up to 57.5 µM. Summed up: as §2
The next assay has as its system PA-1. Described as above. The conditions noted are these: Gynecologic cancer cell panel viability, ATPlite luminescence, 48 h; series mostly up to 57.5 µM. Summed up:
as §2

The test system of the next assay is Tov-21-G. The description is as above. The conditions noted are these: Gynecologic cancer cell panel viability, ATPlite luminescence, 48 h; series mostly up to 57.5 µM. Summed up:
as §2

The subject of another assay is Tov112D. The assay is described as above. The conditions noted are these: Gynecologic cancer cell panel viability, ATPlite luminescence, 48 h; series mostly up to 57.5 µM. Summed up:
as §2

Chain of Phospholipid hydroperoxide glutathione peroxidase GPX4 (Homo sapiens) (P36969 whole entry, looked up): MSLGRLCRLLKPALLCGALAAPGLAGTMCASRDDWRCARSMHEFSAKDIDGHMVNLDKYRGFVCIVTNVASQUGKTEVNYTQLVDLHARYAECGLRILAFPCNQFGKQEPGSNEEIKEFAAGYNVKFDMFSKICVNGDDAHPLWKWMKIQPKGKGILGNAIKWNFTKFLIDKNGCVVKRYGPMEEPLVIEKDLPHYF
Chain of Calcium and integrin-binding protein 1 (Homo sapiens) (Q99828 whole entry, looked up): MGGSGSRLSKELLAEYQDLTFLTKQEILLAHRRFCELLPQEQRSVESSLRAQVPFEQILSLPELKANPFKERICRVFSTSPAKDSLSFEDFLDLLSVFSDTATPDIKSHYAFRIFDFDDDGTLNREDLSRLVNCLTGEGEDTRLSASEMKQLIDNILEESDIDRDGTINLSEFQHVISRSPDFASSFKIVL
Chain of Glutathione peroxidase 1 (Homo sapiens) (P07203 whole entry, looked up): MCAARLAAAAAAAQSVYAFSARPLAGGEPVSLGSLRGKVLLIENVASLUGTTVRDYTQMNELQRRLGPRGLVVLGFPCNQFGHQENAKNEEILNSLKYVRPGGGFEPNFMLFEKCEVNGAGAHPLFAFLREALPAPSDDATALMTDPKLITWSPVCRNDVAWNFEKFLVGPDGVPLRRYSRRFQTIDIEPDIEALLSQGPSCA

For `C/C=C(\C)C(=O)OC1C2C3(C)CCC(OC4CC(OC)C(OC5OC(C)C(O)C(OC)C5O)C(C)O4)CC3CCC23OC32CCC(C(C)=O)C2(C)C1OC(=O)/C(C)=C/C` (stereo unspecified), the Potency entry in assay [1], in assay [2], in [3], in assay [4] and in [5] was “inactive” in each case. In [6], the activity change, negative = inhibition is 0.886% [at 11.6 µM]. Further, in [7], the activity change, negative = thiol reactive is 84.6% [at 11.5 µM]. The activity, negative = inhibition in assay [8] is 2.09% [at 11.6 µM]. Also, the figures for the max response in the assay on CRL-7250 and with NIH3T3 were -2.9% and -16.5%, respectively. In addition, the activity change, negative = cytotoxicity is 10.6% [at 11.6 µM] in the assay on C33A; 0.328% [at 11.6 µM] with CAOV3; -3.16% [at 11.6 µM] with CASKI; -0.14% [at 11.6 µM] in the assay with Es-2; 2.72% [at 11.6 µM] in the assay on Hek293T; 7.67% [at 11.6 µM] in the assay with JEG-3. For the same compound, the activity change, negative = cytotoxicity with OV90 was 2.67% [at 11.6 µM]; in the assay with PA-1 it was 2.59% [at 11.6 µM]; in the assay with Tov-21-G it was -0.804% [at 11.6 µM]; with Tov112D, -1.3% [at 11.6 µM].

Turning to `CC(O)(c1ccccc1)C(Cc1ccc(Cl)cc1)n1cncn1` (stereo unspecified), the Potency entry in assay [1], in assay [2], in assay [3], in assay [4], in assay [5] and in assay [7] was “inactive” in each case. In addition, the Potency entry (in assay [8]; in the assay on C33A; with CAOV3; in the assay on CASKI; in the assay on Es-2; in the assay on Hek293T) was “inactive” throughout. In addition, the Potency entry in the assay with JEG-3, in the assay on OV90, in the assay on PA-1, with Tov-21-G and in the assay with Tov112D was “inactive” throughout. Moreover, the max response in the assay with CRL-7250 was 0.336%; in the assay with NIH3T3, 1.55%.

With `C[C@H]1CC[C@@H]2[C@@H](C)[C@H]3[C@H](C[C@H]4[C@@H]5CC=C6CC(O[C@@H]7O[C@H](CO)[C@@H](O)[C@H](O[C@@H]8O[C@H](CO)[C@@H](O)[C@H](O)[C@H]8O)[C@@H]7O[C@@H]7O[C@@H](C)[C@H](O)[C@@H](O)[C@H]7O)CC[C@]6(C)[C@H]5CC[C@]34C)N2C1` (stereo partly specified), the Potency result in assay [1], in [2], in assay [3], in [4] and in [5] was “inactive” each time. For the same compound, the outcome in assay [6] was “inactive [at 11.6 µM]”. The activity change, negative = thiol reactive in assay [7] was 134% [at 11.5 µM]. Moreover, the activity, negative = inhibition in [8] was -0.992% [at 11.6 µM]. Moreover, the max response in the assay with CRL-7250 was -16.5%. Also, the compound was called inactive in the assay with NIH3T3. Besides, the activity change, negative = cytotoxicity with C33A was -12.6% [at 11.6 µM]; with CAOV3, 17.5% [at 11.6 µM]; in the assay with CASKI, 0.984% [at 11.6 µM]; with Es-2, -2.66% [at 11.6 µM]; in the assay on Hek293T, 11.3% [at 11.6 µM]; with JEG-3, -0.31% [at 11.6 µM]. The activity change, negative = cytotoxicity is -5.29% [at 11.6 µM] in the assay with OV90, 7.63% [at 11.6 µM] in the assay with PA-1, -1.56% [at 11.6 µM] with Tov-21-G and 5.33% [at 11.6 µM] with Tov112D.

On to `CN1C(=O)[C@]23CC4C(C)(C)[C@@]5(C[C@@]41CN2CC[C@@]3(C)O)C(=O)Nc1c5ccc2c1OC=CC(C)(C)O2` (stereo partly specified), for which, in assay [1], the Potency is 7.08 µM (active). Also, the Potency result (in [3]; in [4]; in assay [5]; in [8]; in the assay with C33A; in the assay with CAOV3) was “inactive” throughout. The Potency result in the assay on CASKI, in the assay on Es-2, with Hek293T, in the assay on JEG-3, in the assay with OV90 and in the assay with PA-1 was “inactive” each time. The Potency result with Tov-21-G and in the assay with Tov112D was “inactive” each time. Moreover, the result in assay [6] was inactive. Further, the max response in the assay with CRL-7250 is -5.32%; in the assay with NIH3T3, -0.852%.

On to `C/C=C1/CN2CC[C@]34C(=Nc5ccccc53)[C@@H]2C[C@@H]1[C@H]4C(=O)OC`, for which the Potency result in [1], in assay [2], in assay [3], in assay [4], in assay [5] and in assay [8] was “inactive” each time. In addition, the Potency result in the assay with C33A, with CAOV3, in the assay with CASKI, in the assay on Es-2, in the assay with Hek293T and in the assay with JEG-3 was “inactive” each time. For the same compound, the Potency entry in the assay on OV90, in the assay with PA-1, in the assay with Tov-21-G and with Tov112D was “inactive” in each case. Further, the result in assay [6] was inactive. The max response with CRL-7250 is 2.71%; in the assay on NIH3T3, -14.3%.
